# Ba/F3 V617F tox: reduce viability of Ba/F3 cells dependent on JAK2V617F. 220,000 compounds, 1.1% hits. inhibition, % at 5.6 µM. AID 1446. Ba/F3 EpoR-JAK2V617F viability, ATP luminescence;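 active means inhibition above the campaign mean plus 3 SD over all tested compounds, cut at about 24% in these data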;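 further: cytokine-independent growth of Ba/F3 cells driven by EpoR plus mutant JAK2; 0% = DMSO-treated cells and 100% = JAK inhibitor I control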
# APP transl inh: APP translation inhibition; SH-SY5Y APP 5'UTR-luciferase reporter, luminescence; inhibition, % at 2 µM; 190,000 compounds, 0.82% hits;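 active means inhibition above a set limit, derived from the sample mean plus 3 SD, cut at about 45% in these data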
# BaF3 tox: reduces parental Ba/F3 cell viability, JAK2V617F counter-screen. CellTiter-Glo ATP luminescence. inhibition, % at 5.6 µM. 220,000 compounds, 1.1% hits. AID 1486;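 active means inhibition above a per-campaign cutoff, the mean inhibition of all tested compounds plus 3 SD, cut at about 27% in these data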;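 further: 0% = DMSO wells and 100% = JAK Inhibitor I control wells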
# aSyn UTR inh: MLPCN primary screen, SNCA 5' untranslated region. alpha-synuclein 5'UTR reporter, inhibitor activity. inhibition, % (tested at 7.5 µM). 300,000 compounds, 0.82% hits; in the data active means inhibition above about 60%;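 further: H4 neuroglioblastoma cells stably carrying SNCA 5'UTR luciferase fusion; 0% = DMSO wells and 100% = positive control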
# IEC-6 tox: counter-screen for KLF5 inhibitors: cytotoxicity in IEC-6 cells; IEC-6 cytotoxicity, luminescence viability; inhibition, % at 5 µM; 290,000 compounds, 0.78% hits; in the data active means inhibition above about 22%;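 further: 0% = plate median of test compound wells and 100% = cytotoxic reference compound wells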
# KLF5 inhibitor: suppresses KLF5 promoter-driven expression. inhibition, % at 5 µM. 290,000 compounds, 0.23% hits. DLD-1 KLF5 promoter-luciferase reporter, luminescence;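 active means inhibition above a per-plate limit of that plate's mean compound inhibition plus 3 SD, cut at about 60% in these data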;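 further: 0% = DMSO wells and 100% = LY294002 at 200 µM; higher means less KLF5 promoter-driven luciferase light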
# Numbers without * were called inactive; ? = inconclusive; . = no result given. Only some compounds are listed: those with a hit (about 2.1% of all), similar ones and a draw of the others.
SMILES,Ba/F3 V617F tox,APP transl inh,BaF3 tox,aSyn UTR inh,IEC-6 tox,KLF5 inhibitor
O=C1CN(C(=O)Cn2ncc(Cl)c(Cl)c2=O)c2ccccc2N1,3.8,89.6*,-4.9,3.3,17.5,0.0
c1cn(CCCNC2CCCCCCC2)cn1,.,.,.,-15.9,.,.
CC(C)(C)C(=O)/C(=C/c1ccncc1)n1cncn1,90.9*,58.2*,74.5*,-58.0,21.6,14.2
Cc1ccc(CNC(=O)CSCc2ccc(F)cc2)cc1,-1.0,-4.8,4.5,17.6,8.7,-17.8
Cc1ccc(S(=O)(=O)Nc2cccc3ncccc23)s1,2.6,56.1*,4.1,27.3,93.5*,24.2
O=C(Nc1ccc(N2CCOCC2)c(Cl)c1)c1ccc([N+](=O)[O-])o1,0.7,94.8*,-5.1,-56.2,-3.5,-17.8
CN(C)CCCN(C(=O)CCc1ccccc1)c1nc2ccc(Cl)cc2s1,-0.1,9.6,6.5,109.5*,3.2,-15.8
CCOc1cccc(/C=N/NC(=S)Nc2cc(S(=O)(=O)N3CCOCC3)ccc2N2CCOCC2)c1O,-0.1,54.3*,2.5,80.8*,-1.0,-3.2
O=C(c1ccc2c(=O)n(-c3ccccc3)c(=S)[nH]c2c1)N1CCCCC1,44.8*,-2.5,63.5*,4.2,1.1,-21.4
CN(C)c1cccc(NC2=CC(=[N+]3CCOCC3)CC(C)(C)C2)c1,1.6,5.2,3.6,0.9,-1.5,-17.6
COc1ccccc1C(=O)NCC(=O)NCCc1ccc(Cl)cc1,.,.,.,0.7,-6.8,5.1
COCCNC(=O)CN(C(=O)c1ccc(N2CCCC2)nc1)c1ccc(F)c(Cl)c1,.,.,.,14.6,1.8,-24.9
O=C(O)c1ccc(OCc2cn3ccccc3n2)cc1,-3.5,.,-1.5,-34.2,8.1,-13.3
O=C(CC(C(=O)N1CCc2ccccc21)n1ccnc1)NCC1CCCO1 (configuration not stated),0.8,-9.6,94.8*,7.5,-0.2,-29.6
COc1cc(/C=N/NC(=S)Nc2cccc(C(=O)O)c2)ccc1O,5.0,11.5,6.3,70.2*,6.8,29.2
O=C(CN1C(=O)/C(=C\C=C\c2ccccc2)SC1=S)Nc1ccc(F)cc1,2.1,-11.3,4.4,-40.7,-0.1,11.4
CC(C)N=c1scc(-c2ccco2)n1/N=C/c1ccc(O)c(O)c1,96.0*,-2.2,73.4*,.,8.8,-38.8
Cc1ccc(-c2cn(-c3ccccc3)c3[n+]2CCCS3)cc1,76.6*,-4.8,66.5*,2.0,11.1,-38.2
COCC(C)n1c(SCc2nc3ccccc3c(=O)[nH]2)nc2ccccc2c1=O (configuration not stated),4.4,-11.4,7.3,37.3,33.6*,-21.9
Cc1cc(C)c(S(=O)(=O)Nc2ccc3c(c2)CCC3)c(C)c1,6.6,1.9,9.1,-2.4,5.3,-4.3
c1ccc(-c2csc3ncnc(NCC4COc5ccccc5O4)c23)cc1 (configuration not stated),71.5*,18.7,70.9*,13.7,9.7,2.8
O=C(Nc1nncs1)c1cc2c(s1)CCC2,1.3,-39.9,8.3,-131.5,-0.3,-92.9
CCC1(c2ccccc2)NC(=O)N(CC(=O)Nc2ccc(S(=O)(=O)NC3=NCCCCC3)cc2)C1=O (configuration not stated),.,.,.,18.6,.,.
CCn1c2c(c(=N)c3c1CCC3)CCCC2,30.4*,.,50.3*,-6.7,-0.2,-14.3
CCOC(=O)Cc1csc(NC(=O)c2c(O)c3ccccc3n(CC(C)C)c2=O)n1,-4.5,.,-0.3,74.6*,-4.1,-33.7
SMILES,Ba/F3 V617F tox,APP transl inh,BaF3 tox,aSyn UTR inh,IEC-6 tox,KLF5 inhibitor
N#Cc1c(-c2ccccc2)c(-c2ccccc2)nn(CC(=O)NNC(=O)Nc2ccccc2)c1=O,19.6,3.1,43.2*,-91.8,15.5,23.7
CC(=O)c1cc2c(cc1NS(=O)(=O)c1ccc3c(c1)OCCO3)OCO2,-0.7,0.6,3.9,24.5,-3.5,-4.4
Cc1ccc(NC(=O)CCCC(=O)O)c(-c2nc3ccccc3[nH]c2=O)c1,.,.,.,2.0,5.7,-2.4
COc1cnc(-c2ccccn2)nc1Oc1ccccc1,-3.4,8.3,7.2,-47.5,0.1,-7.9
CC[n+]1ccc(C)c2cc(P(=O)(c3ccccc3)c3ccccc3)ccc21,-2.3,9.3,1.6,-9.4,0.4,-44.4
COC(=O)c1c(-c2ccc(C)cc2)csc1NC(=O)c1c(-c2ccccc2)noc1C,-1.2,-9.6,4.7,67.9*,-6.5,-14.4
Cc1nn(-c2ccccc2)c(Cl)c1C(=O)NCC(C)C,-4.7,76.7*,-1.5,-11.8,-4.8,-41.2
CCN(CC)CCOC(=O)c1ccc(NC(=O)CCCN2C(=O)S/C(=C/c3ccc(OC)cc3)C2=S)cc1,.,.,.,96.5*,-2.1,46.2
Cc1ccc2nc(Cl)c(-c3ccccc3)cc2c1,.,.,.,74.2*,.,.
Cc1cccc(-n2ncc3c(N4CCCC4)ncnc32)c1,5.5,-137.7,8.9,29.3,2.5,-121.7
CCCCCCC(=O)N1C/C=C\C(c2ccc(OC)cc2)N(Cc2ccc(F)cc2)C(=O)[C@H]1Cc1ccccc1 (some centres not stated),.,.,.,46.9,.,.
O=[N+]([O-])c1ccc(-c2nc(C(Cl)Cl)c3ccccc3n2)cc1,-0.5,.,1.2,128.7*,19.2,-12.4
CC(C)C(=O)NCCCc1ccccc1,0.5,1.4,0.9,4.7,4.3,-4.3
Cc1ccc(CN=C(N)Nc2nc(C)cc(C)n2)cc1,80.6*,70.8*,77.3*,117.0*,48.0*,-22.6
O=C(Nc1nncs1)C1COc2ccccc2O1 (configuration not stated),-4.0,-12.7,3.1,-39.2,-3.0,-34.6
CC[n+]1ccc(C)c2cc(SC(F)(F)F)ccc21,13.1,-27.7,35.0*,2.7,-1.9,-13.1
O=C(O)c1ccc2nc(-c3ccco3)c(-c3ccco3)nc2c1,-3.1,1.3,-3.3,1.8,-25.3,16.3
CCOC(=O)c1nn(-c2ccc(F)cc2)c(=O)cc1OCC(=O)Nc1ccc(F)c(F)c1,.,.,.,-3.4,.,.
COc1ccccc1N1CCN(C(=O)c2ccc(NC(C)=O)cc2)CC1,4.4,-3.0,9.3,1.0,6.4,7.2
COc1ccc(CN2CCc3ccccc3C2)c(OC)c1,-1.5,.,-3.9,9.6,0.8,-2.9
CCOc1ccc(N(CC(=O)Nc2ccccc2C)S(=O)(=O)c2c(C)noc2C)cc1,78.2*,65.9*,53.5*,?,62.7*,27.8
Cc1ccccc1C[n+]1cccc2ccccc21,.,.,.,-18.8,.,.
O=C(NCCCc1ccccc1)c1ccc(CS(=O)Cc2ccc(Cl)cc2)o1 (configuration not stated),.,.,.,14.1,8.2,-13.7
CCn1c(C)c2c(C)nnc(C)c2c1C,4.9,-11.1,8.9,-0.5,0.3,-7.1
Cn1c(=O)c2c(=O)cc(NNC(=O)C(C)(C)C)[nH]c2n(C)c1=O,2.6,45.7*,3.4,15.4,4.3,-25.4
CCN(CC)CC#CC(O)(c1ccccc1)c1ccccc1,-0.6,49.4*,8.0,13.9,2.8,-4.2
Cc1ccc2nc(NCCc3ccccc3)c3nncn3c2c1,.,.,.,-45.1,-6.7,-74.9

# Screening data deposited in PubChem by several laboratories.
